# Sampled rows, rich in hits. Any-hit rate of the full collection: about 8.8%.
# HTT ATP protect: protects HTT-Q103 PC12 cells, measured by ATP | PC12 HTT-Q103 induced, cytoprotection, ATP luminescence, 40 h | Potency, µM (doses to about 56.4 µM), actives largely listed as activators | hit rate 0.14% among 230,000 | AID 1471; note: nearly all actives have a fitted effect of over 45% in size
#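 Readout: ATPlite luminescence (ATP level). Model: stable PC12, inducible Htt exon1 Q103-GFP. Inducer: tebufenozide, 100 nM final. Compounds: dose series. No G418 in medium.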
# HttQ103 aggreg: reduces HttQ103-GFP aggregates in PC12 cells; hit rate 1.1% among 220,000; PC12 HttQ103-GFP aggregates, Acumen cytometry, 40 h; Potency, µM (top dose mostly 46.1 µM), hits mostly inhibitors; note: nearly all actives have a fitted effect of over 60% in size
#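 Inducible Q103 Huntingtin exon 1–GFP PC12 line, 1500 cells/well in phenol red free DMEM with 5% equine and 5% calf serum. Tebufenozide 100 nM induced expression; compounds titrated; aggregates quantified by cytometry.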
# ALDH1A1 inh: inhibitors of human aldehyde dehydrogenase 1A1. P00352. Purified ALDH1A1, NADH fluorescence, propionaldehyde substrate. Potency, µM (doses to about 75.3 µM), actives largely listed as inhibitors. hit rate 7.3% among 220,000; active = well fitted inhibition curve with a large enough effect, not every such curve was filed as active; inconclusive = small, poorly fitted or top-dose-only effect, or another doubt; inactive = no such curve, though single readings can be large or run the other way
# Lamin A splicing: LMNA splicing modulation. HeLa LMNA splicing GFP/RFP minigene ratio, 48 h. Potency, µM (series often up to 46.1 µM), usual class: inhibitors. hit rate 0.01% among 200,000; active = well fitted inhibition curve with a large enough effect in the signal ratio, with a control signal flat, not every such curve was filed as active; inconclusive = small, poorly fitted or top-dose-only effect, or effect the other way, or a change in a side signal; the % refers to the signal ratio
#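 Read-out is the ratio of GFP to DsRed2 object intensity, acquired by 488 nm laser-scanning cytometry on HeLa lamin A-EGFP minigene reporter cells. Compound incubation 48 hrs at 37 °C in Opti-MEM with 2% FBS; DMSO 0.5% final.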
# HPGD inh: blocks human HPGD enzyme activity. P15428. purified HPGD, NADH fluorescence kinetic, PGE2 substrate. Potency, µM, actives largely listed as inhibitors. hit rate 4.3% among 150,000; active = well fitted inhibition curve with a large enough effect, not every such curve was filed as active; inconclusive = small, poorly fitted or top-dose-only effect, or another doubt; inactive = no such curve, though single readings can be large or run the other way
# Target sequence (P15428 whole entry, looked up): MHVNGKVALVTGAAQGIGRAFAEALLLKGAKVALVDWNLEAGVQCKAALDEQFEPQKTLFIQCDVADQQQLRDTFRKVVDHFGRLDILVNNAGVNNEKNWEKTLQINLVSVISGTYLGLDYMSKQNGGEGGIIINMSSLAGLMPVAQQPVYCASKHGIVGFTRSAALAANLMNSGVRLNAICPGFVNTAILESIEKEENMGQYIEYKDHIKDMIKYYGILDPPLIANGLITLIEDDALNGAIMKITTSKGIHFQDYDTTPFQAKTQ
#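 NADH formation kinetics: reaction with 30 uM PGE2 and 1 mM NAD+ (final), 20 nM enzyme, Tris-HCl pH 8 with Tween 20, after 15 min compound preincubation at room temperature. Fluorescence change, last versus first of five reads.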
# Numbers stand for hits; n = inactive; u = inconclusive; x = no result given; [ ] = another dose, or the depositor's remark. Unless noted, calls come from the whole dose curve; as a rule, active = well fitted curve in the direction sought with a large enough effect; inconclusive = small, poorly fitted or top-dose-only effect, or another doubt; inactive = no such curve, though single readings can be large; an effect the other way counts as inactive or inconclusive.
SMILES,HTT ATP protect,HttQ103 aggreg,ALDH1A1 inh,Lamin A splicing,HPGD inh
Cc1[nH]n(-c2ccccc2)c(=S)c1C=NCCCN=Cc1c(C)[nH]n(-c2ccccc2)c1=S,n[10 µM],n,4µM,u,28µM
Cc1ccc(S(=O)(=O)NC(=O)c2ccccc2)cc1C(C)C,2.8µM,u,n,n,x
CCOC(=O)c1cc(CC)sc1/N=C/c1c(O)ccc2ccccc12,n[10 µM],n,u,u,n
O=C(CSc1nc2c(sc3ccccc32)c(=O)n1CCc1ccccc1)NCc1ccco1,n,n[9.22 µM],n,n,n
Cc1nc(-c2cccs2)sc1C(=O)NN,n[10 µM],n[9.22 µM],x,x,x
Cc1ccc(NC(=O)C23CCC(C)(C(=O)[C@H]2Br)C3(C)C)cc1 (some centres not stated),n[10 µM],n[9.22 µM],x,x,x
O=C(N/N=C1/C[C@@H](O)[C@@H](O)[C@@H]2[C@@H]3C(=O)N(C[C@@H]4CCCO4)C(=O)[C@H]3CC[C@@H]12)OCc1ccccc1,n[10 µM],x,n[13.5 µM],x,x
O=C(COc1ccccc1)NNC(=O)COc1ccc([N+](=O)[O-])cc1,n,n,n,x,x
CC(O)CNc1cnccn1 (configuration not stated),n,n,u,x,x
CCn1c2ccccc2c2nnc(SCC(=O)N3CC(C)OC(C)C3)nc21 (configuration not stated),n[10 µM],n[9.22 µM],20µM,n,14.1µM
COCCn1c(C)cc(O)c(C(c2ccccc2)N2CCN(c3ccccc3)CC2)c1=O (configuration not stated),x,x,x,n,x
O=C(/C=C/c1ccc(Cl)cc1)c1cccnc1,n,n[9.22 µM],n,u,n
Cc1c(NS(=O)(=O)c2ccccc2)cc(Cl)c(O)c1C,n[10 µM],n,22.4µM,n,31.6µM
O=C(Cn1c(-c2cccs2)cc2ccccc21)NCc1ccccc1Br,x,x,x,n,x
CC(C)C[C@@H](CC(=O)N[C@@H](CCC(=O)O)CC(=O)O)NC(=O)[C@@H]1CCCC[C@H]1NC(=O)C[C@H](CCCN)NC(=O)C[C@H](CO)NC(=O)[C@@H]1CNCC[C@H]1N,u,x,n,x,n
Cc1ccc(NC(=O)c2c(C(=O)Nc3ccccc3)sc3nc(C)cc(=O)n23)cc1,n,u,4.47µM,n,x
Cc1ccc(CSc2nnc3[nH]c(=O)cc(C)n23)cc1,x,x,x,n,x
O=c1c2ccccc2nc(N/N=C/c2ccc(O)cc2)n1O,n[10 µM],n,10µM,n,13µM
O=C(CSc1nc(C2CCCCC2)nc2ccccc12)NCc1ccc2c(c1)OCO2,n[10 µM],u,n,u,n
CCOC(=O)c1sc(N/N=C/c2ccccc2)nc1C,n[10 µM],n,8.9µM,u,14µM
CCCCNc1cc(C)nc(NCc2ccccc2)n1,n,10µM,u,u,n
COc1ccc(Cl)cc1NC(=S)NNC(=O)c1cccs1,n[10 µM],n[9.22 µM],10µM,n,x
COc1ccc(COC(=O)c2ccc3c(=O)n4c(nc3c2)CCC4)cc1F,n[10 µM],n[9.22 µM],n,x,x
CCOC(=O)N1CCN(C(=O)c2ccccc2CCc2ccccc2)CC1,n,n,6.31µM,n,n
NNC(=O)c1ccc(N2CCCCCC2)c([N+](=O)[O-])c1,n,u,1.6µM,n,x
SMILES,HTT ATP protect,HttQ103 aggreg,ALDH1A1 inh,Lamin A splicing,HPGD inh
CCOc1ccccc1N1CCN(c2nc(N)c(C#N)c(CC#N)c2C#N)CC1,n,n,20µM,n,n
O=C(CSCc1c(F)cccc1Cl)NCc1ccncc1,n[1.9 µM],n[9.22 µM],u,u,x
CN(C)c1ccc(-c2cncnc2-n2ccnc2)cc1,n,x,u,n,x
O=C(c1cnn(-c2nc3ccccc3s2)c1)c1ccccc1O,n[4.97 µM],n,n,n,u
CCC(CC)c1nnc(NC(=O)c2ccc(N3CCCCC3)c([N+](=O)[O-])c2)s1,n[10 µM],n,0.79µM,n,n
Cc1cccc2nc(CSc3nc4ccccc4o3)cn12,n[10 µM],n,u,n,n
Cc1cc(C)cc(NC(=O)CSc2nccn2C2CCCC2)c1,x,x,x,n,x
CCN(CC)CCN1C(=O)C(O)=C(C(C)=O)C1c1ccc(OC)c(OC)c1 (configuration not stated),n,u,17.8µM,n,n
COc1ccc(N2CSC3=C(C#N)C(c4ccc(OC)c(OC)c4)CC(=O)N3C2)c(OC)c1 (configuration not stated),n,n,11µM,n,10µM
COc1cc(-c2cc(=O)c3c(O)c(OC)c(OC)c(O)c3o2)ccc1O,n[10 µM],n[9.22 µM],28µM,x,x
NNc1ncnc2c1cnn2-c1ccccc1,n,22µM,18µM,u,n
